Compound activity: PubChem BioAssay, National Center for Advancing Translational Sciences (NCATS)
PNC inhibitor: blocks assembly of the perinucleolar compartment; PC3M PTB-GFP, PNC prevalence imaging, 16 h; active compounds read low; AID 2417; 140,000 compounds, 3.1% hits; activity change (PNC), negative = inhibition, % at 10 µM;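 active means readout at or below -70, meaning at least 70% loss of cells showing the perinucleolar compartment, a nuclear body marking cancer cells; inconclusive means readout between -30 and a set limit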;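 further: plate controls were DMSO wells for no effect and camptothecin positive control wells for full effect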
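Read-out is percentage of cells bearing a perinucleolar compartment, from automated 20x imaging of fixed, Hoechst-stained PC3M PTB-GFP cells. Cells were seeded 4 h, then exposed 16 h to compound (23 nl of library stock) in duplicate plates.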
ALDH1A1 block: ALDH1A1 (human) enzyme inhibition; P00352; Purified ALDH1A1, NADH fluorescence, propionaldehyde substrate; Potency, µM (titrated, usually from 75.3 µM), inactives show at the highest dose activity, negative = inhibition, hits mostly inhibitors; 220,000 compounds, 7.3% hits; AID 1030;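 further: potency means the concentration at half of the fitted maximal effect; plate controls were no enzyme wells and a reference inhibitor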
KDM4E inh: blocks human JMJD2E demethylase activity; B2RXH2; JMJD2E catalytic domain, FDH-coupled NADH fluorescence (FDH is formaldehyde dehydrogenase); Potency, µM (series often up to 57.1 µM), without a hit: top-dose activity change, negative = inhibition, most hits filed as inhibitors; 230,000 compounds, 1.6% hits; AID 2147;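 further: potency means the concentration at half of the fitted maximal effect; 0% = wells with enzyme and -100% = buffer wells without enzyme; nearly all actives have a fitted effect of over 50% in size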
Target sequence (B2RXH2 1-337 limits assumed): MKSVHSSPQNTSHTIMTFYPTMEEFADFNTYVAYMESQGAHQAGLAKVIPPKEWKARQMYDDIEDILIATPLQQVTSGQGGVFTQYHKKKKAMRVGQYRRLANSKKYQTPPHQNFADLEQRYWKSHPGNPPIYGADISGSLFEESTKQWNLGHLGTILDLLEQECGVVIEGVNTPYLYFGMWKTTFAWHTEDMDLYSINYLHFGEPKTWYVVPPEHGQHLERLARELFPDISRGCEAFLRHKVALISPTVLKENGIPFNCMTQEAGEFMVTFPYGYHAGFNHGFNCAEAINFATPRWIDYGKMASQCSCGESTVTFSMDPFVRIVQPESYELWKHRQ
HPGD block: blocks human HPGD enzyme activity. P15428. purified HPGD, NADH fluorescence kinetic, PGE2 substrate. Potency, µM, inactives show at the highest dose activity change, negative = inhibition, usual class: inhibitors. 150,000 compounds, 4.3% hits. AID 894; further: potency means the concentration at half of the fitted maximal effect
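20 nM HPGD preincubated 15 min at room temperature with compound in 50 mM Tris-HCl pH 8, 0.01% Tween 20. Started with 1 mM NAD+ and 30 uM prostaglandin E2; NADH fluorescence (360/450 nm) read 5 times over 30-s intervals, last minus first.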
Active calls of the source: *; ? = inconclusive; · = no result shown; [ ] = another dose, or the depositor's remark. Most compounds without a hit are left out; they make up all but 11% or so of the library. Unless noted, the call rests on the fitted dose curve; in most records, active means well fitted inhibition curve with a large enough effect (not every such curve was filed as active); inconclusive means small, poorly fitted or top-dose-only effect, or another doubt; inactive means no such curve, though single readings can be large or run the other way. Unless noted, on the % scale 0 is the no-effect control and ±100 the full control effect.

SMILES	PNC inhibitor	ALDH1A1 block	KDM4E inh	HPGD block
COc1ccc(COn2c(=O)c(C)[n+]([O-])c3ccccc32)cc1OC	-111*	?	-2%	-10%
COc1ccccc1Nc1nc2nonc2nc1N1CCCCC1C (stereo unspecified)	43	5%	-4%	-16%
COc1cc(/C=C(/C#N)C(=O)Nc2ccccc2)ccc1OCc1ccc(C(=O)O)cc1	·	22µM*	-25%	·
COc1ccc(-n2c(SCC(=O)Nc3sc4c(c3C#N)CCCC4)nnc2-c2ccccc2OC)cc1	146	-10%	3%	-13%
CC(NC(=O)Nc1ccc([N+](=O)[O-])cc1)C(c1ccccc1)N1CCOCC1 (stereo unspecified)	·	2.5µM*	?	·
S=c1[nH]nc(C2CCCCC2)n1/N=C/c1ccc(Br)s1	11	-8%	-23%	5µM*
CCOc1ccc(C(C)=O)cc1N1C(=O)C2C(C1=O)C1C=CC2C12CC2 (stereo unspecified)	16	-14%	0%	-11%
CCOC(=O)c1sc(NC(=O)CN(CC(C)C)CC(C)C)c(C(=O)OCC)c1C	-110*	22µM*	0%	?
Cc1ccc(/C=C/C(=O)NCCCN2CCN(CCCNC(=O)/C=C/c3ccc(C)o3)CC2)o1	-22	-6%	-15%	-21%
Nc1cc(=O)[nH]c(SCC(=O)Nc2ccc(S(=O)(=O)N3CCCCC3)cc2)n1	·	19µM*	4%	·
CCOC(=O)c1c(-c2cccs2)csc1NC(=O)CNCCN1CCOCC1	1	-4%	22µM*	-12%
Cc1ccc(-c2nnc(N3CC(C)OC(C)C3)c3ccccc23)cc1 (stereo unspecified)	·	?	-13%	·
O=C(O)CC1S/C(=N/N=C/c2ccc(-c3ccc(Cl)c([N+](=O)[O-])c3)o2)NC1=O (stereo unspecified)	·	?	-1%	·
CC1CN(c2nnc(NC(=O)c3ccccc3)s2)CC(C)O1 (stereo unspecified)	·	?	-10%	·
Oc1ccc(COCc2ccccc2)c2cccnc12	11	?	?	-27%
Cc1cc(C(=O)NNS(=O)(=O)c2ccc(C(C)(C)C)cc2)nn1C(C)(C)C	·	·	-13%	·
COc1ccc(N2CSC3=C(C#N)C(c4cccc(OC)c4OC)CC(=O)N3C2)cc1 (stereo unspecified)	12	13µM*	?	8.9µM*
Nc1nc(NCc2ccco2)nc(N2CCN(Cc3ccccc3)CC2)c1[N+](=O)[O-]	·	-5%	7%	·
NNC(=O)C=C1CCN(c2ncc(C(F)(F)F)cc2Cl)CC1	38	16µM*	?	-3%
O=C(O)CC1(CC(=O)Nc2ccc3ccccc3n2)CCCCC1	·	·	-5%	·
COc1cc(OC)c2c(c1)OC(c1ccc(OC)c(OC)c1)C(O)C2=O (stereo unspecified)	-3	?	-8%	-23%
CC(=O)c1cccc(CN2CCCC(CCC(=O)NCc3ccccc3F)C2)c1 (stereo unspecified)	·	-6%	6%	·
Cc1ccccc1-c1cncnc1Nc1ccccc1	·	7%	·	·
N#CCc1ccc(C(=O)c2ccccc2)s1	-82*	?	-6%	28µM*
Oc1ccc(Cl)cc1C=Nc1cnc2ccccc2c1	·	-11%[13.5 µM]	·	?
SMILES	PNC inhibitor	ALDH1A1 block	KDM4E inh	HPGD block
COc1ccc2c(c1)-c1nc(/N=C/c3cccc(OC)c3O)sc1CC2	-23	11µM*	2%	-17%
COc1ccc(Cc2nnc(NC(=O)C3CCCO3)s2)cc1OC (stereo unspecified)	?	?	-4%	-14%
COc1ccc(C2CC(c3c(-c4ccccc4)c4cc(Cl)ccc4[nH]c3=O)=NN2S(C)(=O)=O)cc1 (stereo unspecified)	-13	0.4µM*	-30%	-7%
CC#CCN1c2ccccc2[C@]23C[C@@H](C(=O)OC)N(S(=O)(=O)c4ccc([N+](=O)[O-])cc4)C2=NC(C(=O)OC)=C(C(=O)OC)[C@H]13	·	16%[13.5 µM]	5%[11.4 µM]	-3%
Cc1ccc(NCC(=O)N/N=C/c2c[nH]c3ccccc23)cc1	·	-3%	-2%	·
CC1(C)CCCN(C(=O)c2ccc3c(c2NCCO)C(=O)c2ccccc2C3=O)C1	17	?	6%	16µM*
O=C(CN1CCCC1)Nc1ccccc1Sc1ccc(Cl)cc1	·	-2%	?	·
CN(C)C(=O)c1ccc(Oc2ccc(C(=O)N(C)C)cc2)cc1	27	?	-6%	16µM*
Cc1ccc(C(=O)N(Cc2ccccc2)C(C)(C)C)cc1C	?	0%	0%	-9%
CC(=O)OCc1ccc2c(c1)OCO2	·	-9%	·	-13%
COc1cccc(NC(=S)NCCN2CCOCC2)c1	-91*	13%	-1%	-3%
Cc1cnc(C(=O)N2CCCC(C(=O)c3ccc(C(C)(C)C)cc3)C2)cn1 (stereo unspecified)	·	13µM*	-3%	·
O=C1CC(N2CCN(Cc3ccccc3)CC2)C(=O)N1c1ccc2c(c1)OCCO2 (stereo unspecified)	?	7.1µM*	2%	-5%
CC(C)N(C)C	·	7%	·	-8%
